Screens (PubChem)
PNC assembly inh: perinucleolar compartment assembly inhibition. PC3M PTB-GFP, PNC prevalence imaging, 16 h; stronger effect = lower value. activity change (PNC), negative = inhibition, % at 10 µM. 3.1% of 140,000 active. AID 2417;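 active means readout at or below -70, meaning at least 70% loss of cells showing the perinucleolar compartment, a nuclear body marking cancer cells; inconclusive means readout between -30 and a set limit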;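 further: plate controls were DMSO wells for no effect and camptothecin positive control wells for full effect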
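Read-out is percentage of cells bearing a perinucleolar compartment, from automated 20x imaging of fixed, Hoechst-stained PC3M PTB-GFP cells. Cells were seeded 4 h, then exposed 16 h to compound (23 nl of library stock) in duplicate plates.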
15-hLO-2 inh: inhibitors of human 15-lipoxygenase 2 (ALOX15B) | O15296 | purified 15hLO-2, xylenol orange hydroperoxide absorbance | Potency, µM (doses to about 57.1 µM), for the others: at the highest dose activity change, negative = inhibition, hits mostly inhibitors | 0.56% of 110,000 active; further: potency means the concentration at half of the fitted maximal effect; nearly all actives have a fitted effect of over 60% in size
Target sequence (O15296 whole entry, looked up): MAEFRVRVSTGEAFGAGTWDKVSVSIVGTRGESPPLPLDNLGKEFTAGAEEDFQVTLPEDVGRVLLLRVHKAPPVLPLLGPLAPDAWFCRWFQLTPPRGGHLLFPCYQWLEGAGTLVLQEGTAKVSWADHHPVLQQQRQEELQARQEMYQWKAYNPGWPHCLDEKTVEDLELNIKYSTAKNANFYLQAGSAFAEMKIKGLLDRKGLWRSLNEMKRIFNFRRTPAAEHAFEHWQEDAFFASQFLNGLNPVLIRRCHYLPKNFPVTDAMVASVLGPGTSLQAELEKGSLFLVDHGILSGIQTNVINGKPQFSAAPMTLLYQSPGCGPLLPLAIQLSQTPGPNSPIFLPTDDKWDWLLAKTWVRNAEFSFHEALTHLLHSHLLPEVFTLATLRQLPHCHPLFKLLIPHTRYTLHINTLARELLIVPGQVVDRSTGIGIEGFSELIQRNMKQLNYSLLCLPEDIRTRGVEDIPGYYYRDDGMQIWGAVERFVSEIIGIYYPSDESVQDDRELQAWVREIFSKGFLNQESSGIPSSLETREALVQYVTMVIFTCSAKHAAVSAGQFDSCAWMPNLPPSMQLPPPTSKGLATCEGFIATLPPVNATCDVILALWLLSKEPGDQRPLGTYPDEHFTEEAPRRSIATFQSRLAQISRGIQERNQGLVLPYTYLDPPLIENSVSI
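Enzyme 50 nM, AA 45 uM, 25 mM Hepes pH 7.5 + 0.01% Triton X-100; cpd preinc 15 min RT, rxn 90 min RT; stop/detect with 200 uM XO + 300 uM Fe(II) in 50 mM H2SO4, 30 min; A573/A405.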
ALOX12 inhib: inhibitors of human 12-lipoxygenase (ALOX12); P18054; 0.12% of 150,000 active; purified 12-hLO, xylenol orange hydroperoxide absorbance; AID 1452; Potency, µM (top dose mostly 57.1 µM), without a hit: at the top dose activity change, negative = inhibition, most hits filed as inhibitors; further: potency means the concentration at half of the fitted maximal effect; nearly all actives have a fitted effect of over 55% in size
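Purified human 12hLO (150 nM final) was preincubated with compounds for 15 min at room temperature in 25 mM Hepes pH 7.0, 0.01% Triton X-100, then reacted with 40 uM arachidonic acid for 30 min. Hydroperoxide was detected with ferrous iron/xylenol orange.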
An asterisk follows results filed as active; ? = inconclusive; . = not tested or not shown; [ ] = dose if it differs, or a comment. Sampled rows, rich in hits. Any-hit rate of the full collection: about 3.2%. Unless noted, the call rests on the fitted dose curve; in most records, active means well fitted curve in the direction sought with a large enough effect; inconclusive means small, poorly fitted or top-dose-only effect, or another doubt; inactive means no such curve, though single readings can be large; an effect the other way counts as inactive or inconclusive. Unless noted, on the % scale 0 is the no-effect control and ±100 the full control effect.

SMILES	PNC assembly inh	15-hLO-2 inh	ALOX12 inhib
Cc1ccc(S(=O)(=O)/N=C2/C=C(C3C(=O)CC(C)(C)CC3=O)C(=O)c3ccccc32)cc1	27	-7%	-12%
Cc1ccc(C(=O)CSC2=C(C#N)C(c3ccco3)C3=C(CCCC3=O)N2)cc1 (stereo unspecified)	-2	5%	-11%
COc1ccc(NC(=O)c2cc3c(Cl)nc4ccccc4c3s2)cc1OC	-88*	.	-1%
Cc1ccc(/C=N/NC(=O)c2cc(C3CC3)nc3ccccc23)o1	-108*	.	-3%
Cc1cccc(Cn2c(SCCN3CCOCC3)nc3c2c(=O)n(C)c(=O)n3C)c1	-1	0%	3%
CN1c2ccccc2C(C)(C)C12CC(CCl)=NO2 (stereo unspecified)	27	-7%	1%
c1cncc(CNC2CCCc3ccccc32)c1 (stereo unspecified)	-83*	0%	5%
CSc1nnc2c3c4c(sc3nc(-n3nc(C)cc3C)n12)COC(C)(C)C4	14	-9%	1%
CCOC(=O)C(=O)NC(C)CCc1ccccc1 (stereo unspecified)	-15	.	4%
NNC(=O)c1ccc(Cn2cc(Br)cn2)cc1	-114*	.	4%
Cc1nc2ncnn2c(C)c1CCC(=O)Nc1ccc(S(=O)(=O)N2CCCCCC2)cc1	-94*	-6%	4%
CN(C(=O)COc1ccccc1C(=O)NCCOc1ccccc1)c1ccccc1	22	.	0%
CCN(CC(=O)NC1CCCC1)S(=O)(=O)c1ccc(C)cc1	?	-2%	-3%
Cc1ccc(-n2nnnc2-c2ccco2)cc1	28	.	-4%
Cc1ccc(-n2c(Cn3nc(C(F)F)cc3C(F)F)n[nH]c2=S)cc1	13	0%	-4%
O=[N+]([O-])c1ccccc1-c1cc(-c2ccccc2O)n[nH]1	-83*	.	-10%
N#Cc1cn(CCCOc2ccccc2)c2ccccc12	8	.	-6%
CC1CCCCN1C(=O)CSc1nnc(Cc2ccccc2)n1C (stereo unspecified)	-100*	.	-2%
COC(=O)Cc1c(C)c2c(O)cc(C)cc2oc1=O	-1	-7%	-4%
CS(=O)(=O)CCC(C(=O)OCc1ccc(Br)cc1)N1C(=O)c2ccccc2C1=O (stereo unspecified)	9	.	-3%
Cc1ccc(-n2c(SCC(=O)OC(C)C)nnc2-c2ccncc2)cc1	-100*	.	1%
C[C@H](NC(=O)Cn1cncn1)c1ccccc1	-100*	-4%	4%
COCCCN(C(=S)NC(=O)c1ccc(C(C)(C)C)cc1)c1c(N)n(Cc2ccccc2)c(=O)[nH]c1=O	61	.	-30%
CC1=C/C(=N/O)C([C@H]2C=C(C)CC(C)(C)[C@@H]2O)C(C)(C)C1 (stereo partly specified)	.	-2%[11.4 µM]	2%[11.4 µM]
Cc1cc(Nc2ccccc2)n(-c2cccc(Cl)c2)n1	-96*	-10%	-4%
SMILES	PNC assembly inh	15-hLO-2 inh	ALOX12 inhib
CCCCCCn1c(CN2CCN(C(=O)c3ccco3)CC2)nc2c1c(=O)n(C)c(=O)n2C	-122*	.	9%
CN(Cc1cccs1)CC(O)COCc1ccco1 (stereo unspecified)	-4	3%	-3%
CC1CN(C(=O)N(C)C)CCN1C(=O)N(C)C (stereo unspecified)	-127*	-1%	-2%
CC(C)NS(=O)(=O)c1ccc(NC(=O)NC2CCCCC2)cc1	40	.	1%
COC(=O)CCS(=O)(=O)c1nc(-c2ccccc2)cc(C(F)(F)F)n1	20	-15%	0%
COc1cccc(NC(=O)C(Cc2ccccc2)NC(=O)C2CCC(C)CC2)c1 (stereo unspecified)	-119*	.	-8%
O=C(Nc1ccc(Cn2cccn2)cc1)c1ccc(COc2ccc(Br)cc2)cc1	?	1%	7%
CCCCn1c(SCC(=O)N2CCOCC2)nnc1-c1ccoc1C	-100*	.	-2%
CNC(=O)c1ccsc1NC(=O)c1ccc(Cl)s1	10	10%	-8%
O=C(NC1(O)C(=O)c2ccccc2C1=O)c1ccccc1	15	25µM*	-26%
C/C(=N/NC(=O)c1ccoc1C)C12CC3CC(CC(C3)C1)C2	34	3%	-2%
Cc1ccc(-c2csc3ncnc(OCC(=O)NC(=O)NCc4ccco4)c23)cc1	-125*	-21%	-20%
Cc1nc2ccccc2c(=O)n1NC(=O)c1ccco1	299	.	-1%
Cc1ccccc1Cc1c(C)nc2c(C(=O)NCc3ccc4c(c3)OCO4)cnn2c1C	?	11%	-11%
COc1cccc(C(=O)CN(C(=O)c2ccc(Cl)c(Cl)c2)N2C(=O)C3CCCCC3C2=O)c1 (stereo unspecified)	10	-5%	-5%
COc1ccccc1-c1nnc(NC(=O)OCC(C)C)s1	-20	6%	-4%
CCCCCCN1C2=NCCN2c2ccccc21	-107*	13%	4%
COc1ccc2[nH]cc(CCNc3ncncc3-c3ccc4c(c3)OCO4)c2c1	.	55%	.
CN(C)c1ccc(NC(=O)CC(NCc2ccccn2)C(=O)O)cc1 (stereo unspecified)	-9	.	-1%
CCCCCCC=O	.	3%	-1%
COc1ccc(C(=O)Nc2cc(OC)ccc2OC)cc1	11	0%	-8%
CC(=O)Oc1cccc(N2C(=O)c3ccccc3C2=O)c1	-85*	.	-1%
CCOC(=O)c1ccc(N2Cc3ccccc3C2=N)cc1	?	12%	7%
COC(=O)C1=C(C(=O)OC)[C@@H]2N(C)c3ccccc3[C@@]23C[C@@H](C(=O)OC)N(S(=O)(=O)c2ccc(OC)cc2)C3=N1	.	.	0%[11.4 µM]
CN(C)c1ccc(/C=N/NC(=O)C(=O)/C=C2\NC3(CCCC3)Cc3ccccc32)cc1	-109*	.	-7%
SMILES	PNC assembly inh	15-hLO-2 inh	ALOX12 inhib
CC(C)[C@]1(Cl)CC[C@@H]2[C@]3(C)CCC[C@@](C)(C(=O)O)[C@H]3C[C@H](Cl)[C@@]2(Cl)[C@H]1Cl	.	-8%[11.4 µM]	-3%[11.4 µM]
O=c1cnc2cnc(Oc3cccc(Cl)c3)nc2n1C[C@H]1CCCO1	.	-2%	.
COC(=O)[C@@H]1O[C@@H](SCCN)[C@@H](O)[C@H](O)[C@H]1O	.	-10%[11.4 µM]	0%[11.4 µM]
O=C(c1cnccn1)N1CCC2(CC1)CN(c1ccccn1)C2	.	7%	-1%
CCC(CO)NCCNC(CC)CO (stereo unspecified)	?	-2%	1%
C[C@H]1Cc2c(-c3ccccc3)nc3c(c2CO1)CN(S(=O)(=O)c1ccc(C#N)cc1)CC3	.	.	-1%[11.4 µM]
CN(c1ccccc1C(=O)Nc1ccc2c(c1)OCCO2)S(C)(=O)=O	289	.	1%
C/C(=C\C(=S)Nc1ccccc1)Nc1cccc2ccccc12	?	.	-9%
CCCn1nnc(NC(=O)c2cc(Br)cc(Br)c2OC)n1	-119*	-5%	-3%
O=S(=O)(c1cc(Cl)ccc1Cl)N1CC2CCCN2c2ccc(C(F)(F)F)cc21 (stereo unspecified)	?	.	2%
Cc1cc(C)c(NC(=O)C2C3/C=C\CCCCC32)c(C)c1 (stereo unspecified)	-15	-5%	8%
COc1ccc(CNc2ccnc(-c3ccccc3C(F)(F)F)n2)c(OC)c1	.	16%	0%
c1ccc(-c2c(-c3ccccc3)n(Cc3ccco3)c3ncnc(NCCCn4ccnc4)c23)cc1	-16	48%	-5%
COc1ccc(-c2nnn(CC(=O)NCc3cccs3)n2)cc1OC	0	-5%	-3%
S=C(Nc1ccc(Oc2ccccc2)cc1)NC1CCCCCC1	-3	.	?
